Measurements: the supplement of paper PMC3545927
Some of the results follow. The hit rate among all sequences tested is not known here.

Biological target: furin, P09958
Test: furin cleavage Z-score vs untreated control; higher = more cleavage, active = 3.5 or more, inactive = 1 or less, 8 variable residues between constant flanks
How it was run: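 The cleavage Z-score was derived for purified furin acting on 8-mer peptides held on magnetic beads and fused to a cDNA oligonucleotide. Digests lasted 7.5, 15 or 30 min at 1:10 enzyme:substrate in 50 mM HEPES pH 7.5 with CaCl2 and NaCl. Sequencing counts of released DNA, log-transformed against furin-free reactions, were lowess-adjusted and scaled by median absolute deviation.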

Chain of furin, P09958 (P09958 whole entry): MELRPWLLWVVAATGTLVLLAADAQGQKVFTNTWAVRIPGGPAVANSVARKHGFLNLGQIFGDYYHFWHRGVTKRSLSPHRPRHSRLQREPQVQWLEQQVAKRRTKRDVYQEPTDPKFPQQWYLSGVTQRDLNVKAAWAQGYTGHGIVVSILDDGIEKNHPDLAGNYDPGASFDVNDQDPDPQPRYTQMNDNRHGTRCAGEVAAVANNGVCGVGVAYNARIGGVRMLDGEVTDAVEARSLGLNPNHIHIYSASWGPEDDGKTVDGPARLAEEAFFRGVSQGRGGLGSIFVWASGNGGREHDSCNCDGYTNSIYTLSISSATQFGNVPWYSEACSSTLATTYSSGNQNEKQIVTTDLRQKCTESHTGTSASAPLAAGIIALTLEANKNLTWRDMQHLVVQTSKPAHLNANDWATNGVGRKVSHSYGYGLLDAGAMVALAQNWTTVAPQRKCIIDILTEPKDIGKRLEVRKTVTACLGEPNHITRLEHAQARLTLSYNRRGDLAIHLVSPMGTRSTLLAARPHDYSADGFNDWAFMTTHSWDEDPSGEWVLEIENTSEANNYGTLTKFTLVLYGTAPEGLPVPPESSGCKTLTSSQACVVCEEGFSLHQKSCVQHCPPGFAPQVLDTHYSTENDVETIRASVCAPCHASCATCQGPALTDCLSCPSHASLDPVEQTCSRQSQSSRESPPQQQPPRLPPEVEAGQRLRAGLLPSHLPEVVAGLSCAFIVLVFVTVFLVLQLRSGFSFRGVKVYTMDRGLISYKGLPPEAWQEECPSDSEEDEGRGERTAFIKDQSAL

Row | Sequence | furin cleavage Z-score (7.5 min) | furin cleavage Z-score (15 min) | furin cleavage Z-score (30 min)
1 | CADCEVVTSTAGNASASA [HC2300] | 0.556 (inactive) | 0.654 (inactive) | -0.729 (inactive)
2 | CAQVCCSMSYAGNASASA [HC2002] | -0.191 (inactive) | -0.875 (inactive) | 0.558 (inactive)
3 | CAMEECSQELAGNASASA [HC1752] | 0.357 (inactive) | -0.13 (inactive) | -0.468 (inactive)
4 | CAVGIFRAAVAGNASASA [HC749] | -0.179 (inactive) | -0.141 (inactive) | 0.209 (inactive)
5 | CAARVCSCLWAGNASASA [HC525] | -1.84 (inactive) | -1.52 (inactive) | 1.13
6 | CAEKEVPCHRAGNASASA [HC2454] | 0.758 (inactive) | -0.375 (inactive) | 1.43
7 | CALLRRQIRTAGNASASA [FS-1642] | 6.82 (active) | 8.8 (active) | 8.78 (active)
8 | CADQRPYCWHAGNASASA [HC401] | 0.793 (inactive) | -0.215 (inactive) | 1.33
9 | CAGIDPNIRTAGNASASA [HC797] | -1.41 (inactive) | -0.301 (inactive) | -1.74 (inactive)
10 | CATLRRYKRHAGNASASA [FS-964] | 11.2 (active) | 10.9 (active) | 8.76 (active)
11 | CAPTGREKRPAGNASASA [FS-75] | 0.811 (inactive) | 0.063 (inactive) | 0.807 (inactive)
12 | CAHEGREKRHAGNASASA [FS-1630] | 7.09 (active) | 9.28 (active) | 8.39 (active)
13 | CALLWRQEMGAGNASASA [HC1276] | 1.14 | 0.0716 (inactive) | 0.841 (inactive)
14 | CAETPCHRPSAGNASASA [HC2338] | -0.427 (inactive) | -0.0389 (inactive) | 1
15 | CAEILLGPADAGNASASA [HC665] | 0.796 (inactive) | -1.29 (inactive) | 0.764 (inactive)
16 | CATEMEECSQAGNASASA [HC1798] | 1.39 | -0.469 (inactive) | -0.647 (inactive)
17 | CAEVVTSTWQAGNASASA [HC2262] | 0.0156 (inactive) | -1.35 (inactive) | -0.305 (inactive)
18 | CAQRRRQLRSAGNASASA [FS-1254] | 9.6 (active) | 10.8 (active) | 7.49 (active)
19 | CAQRRRQRRPAGNASASA [FS-1557] | 0.0891 (inactive) | -1.68 (inactive) | 0.0903 (inactive)
20 | CAMKNRFLRSAGNASASA [FS-1645] | 7.49 (active) | 7.31 (active) | 7.79 (active)
21 | CANRCRMLRSAGNASASA [FS-469] | 2.76 | 3.91 (active) | 2.25
22 | CASRCRFLRSAGNASASA [FS-1086] | 4.82 (active) | 4.36 (active) | 4.8 (active)
23 | CAEVEVPCHRAGNASASA [HC2450] | 1.03 | 0.836 (inactive) | 1.62
24 | CACVPCHRPSAGNASASA [HC2320] | -1.73 (inactive) | 2.15 | -0.71 (inactive)
25 | CAGGPLTNSRAGNASASA [HC1502] | -0.097 (inactive) | 1.45 | 0.841 (inactive)
26 | CAENVVCCSMAGNASASA [HC2141] | -0.000681 (inactive) | -0.718 (inactive) | 1.03
27 | CARCRRLVREAGNASASA [FS-3185] | 8.42 (active) | 9.96 (active) | 8.44 (active)
28 | CADREVLYREAGNASASA [HC1009] | 1.17 | 0.738 (inactive) | 0.787 (inactive)
29 | CARCRRQFQEAGNASASA [FS-1887] | 0.189 (inactive) | 1.16 | 1.9
30 | CAEPSRLVREAGNASASA [FS-1452] | 3.98 (active) | 5.86 (active) | 4.45 (active)
